The text below walks through data of PubChem BioAssay (NCI).

This is part of a sample that, as a whole, favours compounds with a hit. Of some 83,000 tested, about 20% had one in any assay.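 48-hour exposure, single concentration, 96-well plates; percent growth endpoint where 0 means no net growth. Active: below 10.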 Unmarked numbers belong to inactive results. Activity calls are given as the source filed them.

The subject of the assay is SK-OV-3 ovarian. Nature of the assay: NCI-60 one-dose screen, 48 h (100 = growth as untreated, 0 = no growth, -100 = all killed). Particulars: 10 µM unless noted. On the procedure: Growth inhibition of the SK-OV-3 human tumor cell line is measured as a screen for anti-cancer activity. Cells are grown in 96 well plates and exposed to the test compound for 48 hours. Compounds are tested at a single concentration, which is 10^-5 M for most compounds. The reported endpoint is percent growth (GI% or GIPRCNT), where numbers from 0 - 100% represent growth inhibition, and numbers from -100% - 0 represent cell death. For example, a value of 40 represents 60% growth inhibition. A value of 0 means no net growth occurred over the course of the experiment. A value of -40 indicates 40% of cells at the beginning of the experiment died by the end of the experiment. A value of -100 means all cells are dead at the end of the experiment.
NCI-60 Human Tumor Cell Lines Screen was performed using the standard one-dose NCI protocol, which is described in more detail at https://dtp.cancer.gov/discovery_development/nci-60/default.htm.
Compounds with GIPRCNT values below 10 were considered active. Activity score was based on GIPRCNT using the following formula: […]
Score is 0 for GIPRCNT values of 100 or above, 50 for GIPRCNT values of 0, and 100 for GIPRCNT values of -100.
Turning to `COc1ccc(Cl)cc1NC(=O)c1c(NC(=O)C(F)(F)C(F)(F)F)sc2c1CCCCC2`, the growth was -19.6% (active). The figure for `CC1CCN(C(=O)OCc2nc3nc(Cl)nc(N4CCOCC4)c3[nH]2)CC1` is 62.8%; for `COc1cccc2c1C(=O)c1c(O)c3c(c(O)c1C2=O)C[C@@](O)(C(=O)CO)C[C@@H]3O[C@H]1C[C@H](N)[C@@H](O)[C@H](C)O1` it is 7.22% (active); for `CCCCCCCCOc1ccc(/C=N/Nc2cc(C)nc3ccc(Cl)cc23)cc1` it is 90.3%.

In the case of `COc1cc(-c2nc3occn3c2-c2ccnc(NCCNS(=O)(=O)c3ccc(Cl)cc3)n2)ccc1F`, the growth was 67.3%.

As for `COC(=O)C1=C(C(=O)ONCCN(C)C)C2C=CC1(C(Cc1ccccc1)Nc1ccc(F)cc1)O2` (stereo not given), the growth was 104%. For `O=C(Nc1ccc(Cl)cc1)Nc1ccc(Cl)c(Cl)c1`, the growth is 20.2%. Regarding `Cc1ccc(C2CC(c3cccc(Nc4ccncc4)c3)=NN2c2cc(Cl)cc(Cl)c2)cc1` (stereo not given), the growth was 83.4%.

In the case of `CC(C)Cc1ccc(C(C)C(=O)NCc2c[nH]c3ccc(Cl)cc23)cc1` (stereo not given), the growth was 98.9%. The result for `O=c1[nH]c(=O)[nH]c(=S)[nH]1` reads 111%. On to `Nc1nnc(C(=O)c2cnc3n(c2=O)CCCCC3)s1`, for which the growth is 101%.

Regarding `NC(=O)c1ccc[n+](CC(=O)N2CCN(c3cc4c(cc3F)c(=O)c(C(=O)O)cn4C3CC3)CC2)c1`, the growth was 117%. The figure for `FCc1nc2nc(Cl)c(Cl)nc2[nH]1` is 97.1%; for `C#Cc1cccc(NC(=O)Nc2cccc(N=C=S)c2)c1` it is 120% [8.25 µM].

For the molecule `C=C1C(=O)O[C@H]2[C@H]1CC/C(CNC(=O)/C=C/c1ccccc1F)=C\CC[C@@]1(C)O[C@@H]21`, the growth was 96.6%. The result for `NC(=O)CN1CCN(c2ccccc2Cl)CC1` reads 103%; that for `CC1NC(=S)NC(=O)/C1=C/c1cc(=O)oc2c1ccc1ccccc12` (stereo not given), 94.4%; that for `C=C(C)[C@@H]1CC[C@]2(C(=O)NCC(=O)OC)CC[C@]3(C)[C@H](CC[C@@H]4[C@@]5(C)Cc6c([nH]c7ccccc67)C(C)(C)[C@@H]5CC[C@]43C)[C@@H]12`, 84.5%.

As to `Clc1ccc(C2CC(c3cccc(Nc4ccncc4)c3)=NN2c2cc(Cl)cc(Cl)c2)cc1` (stereo not given), the growth was 90.7%.

Regarding `CN1CCN(C(=O)[C@]2(C)CC[C@]3(C)CC[C@]4(C)C(=CC(=O)[C@@H]5[C@@]6(C)CCC(=O)NC(C)(C)[C@@H]6CC[C@]54C)[C@@H]3C2)CC1`, the growth was 91%. For `c1ccc(-c2nn(-c3ccccc3)[n+](-c3cccc4ccccc34)n2)cc1`, the growth is 66.3%. The result for `COc1cc(CCNc2nc3cc(N)cc(N)c3nc2-c2ccccc2)cc(OC)c1` reads 82.3%. The result for `CCCNC(=O)Oc1ccc(/C(=C(\C)c2ccccc2)c2ccc(OCCN3CCCCC3)cc2)cc1` reads 79.3%. The result for `O=C(CNCCO)Nc1ccc2ncnc(Nc3ccc(OCc4cccc(F)c4)c(Cl)c3)c2c1` reads 16.4%; that for `NC(=O)C1(N2CCCCC2)CCN(CCCC(=O)c2ccc(F)cc2)CC1`, 30.8%. As to `COc1ccc(C2CC(c3cccc(Nc4ccncc4)c3)=NN2c2cc(Cl)cc(Cl)c2)cc1` (stereo not given), the growth is 75%. The figure for `COc1cc(/C=C/C(=O)c2c(C)oc3nc[nH]c(=O)c23)ccc1O` is 103%; for `C/C(=C(/c1ccccc1)c1ccc(OCC(O)CNCCN2CCOCC2)cc1)c1ccccc1` (stereo not given) it is 95.4%. In the case of `C=C1C(=O)O[C@H]2[C@H]1CC/C(COC(=O)CCCc1c[nH]c3ccccc13)=C\CC[C@@]1(C)O[C@@H]21`, the growth was 98.2%. The figure for `Fc1cc(C2=NNC(c3ccc[nH]3)C2)ccc1-n1ccc(C(F)(F)F)n1` (stereo not given) is 112%; for `COc1cc2nc(-c3ccc(-c4nn[nH]n4)cc3)[nH]c(=O)c2cc1OC` it is 108%. The result for `CCCCCN1C=C/C(=C\C(=O)N(C)c2ccc(Br)cc2)c2ccccc21` reads 96.8%.

With `CCCCc1ccc(Nc2nnc(SCC(=O)NC(=O)NCC)s2)cc1`, the growth was 195%. The figure for `CC(=O)c1c[nH]c2ccc(-c3ccnc(Nc4ccc(NC(=O)C5CCCC5)c(CN5CCOCC5)c4)n3)cc12` is 10.6%. The figure for `CCCCCCNC(=O)Oc1ccc(/C(=C(/CC)Cc2ccccc2)c2ccc(OCCN(CC)CC)cc2)cc1` is 89%; for `O=C(/C=C/c1ccc[nH]1)c1ccc(-n2ccc(C(F)(F)F)n2)cc1` it is 114%; for `CC1(C)NCCC[C@]2(C)[C@H]3CC=C4[C@@H]5C[C@@](C)(CO)CC[C@]5(C)CC[C@@]4(C)[C@]3(C)CC[C@@H]12` it is 93.1%. The result for `Cc1cccc(C)c1-c1cc(Cc2ccc(Cl)cc2)c(=O)[nH]n1` reads 103%.

As to `COc1ccc(Cn2nc3c(c2-c2cc(OC)c(OC)c(OC)c2)-c2oncc2CC3)cc1`, the growth was 94.7%.

In the case of `CN(Cc1ccccc1)c1nc(Cl)c(C2CC(c3ccc(Cl)cc3)=Cc3[nH][nH]c(=O)c32)s1` (stereo not given), the growth is 101%.
